# Bioassay records: PubChem BioAssay, National Center for Advancing Translational Sciences (NCATS)
# TDP1 cell noCPT: qHTS for Inhibitors of human tyrosyl-DNA phosphodiesterase 1 (TDP1): qHTS in cells in absence of CPT | DT40 Tdp1-/- hTDP1 cells, no CPT, ATP luminescence, 48 h | Potency, µM (doses to about 46.2 µM), for inactives: at the highest dose activity change, negative = growth inhibition, actives largely listed as inhibitors | 420,000 tested, 15% active; also: nearly all actives have a fitted effect of over 55% in size
#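 Readout: luminescence from CellTiter-Glo after 30 min in the dark at RT. Cells: DT40 Tdp1-/- with stable hTDP1, 400/well. Exposure: compounds alone, ≥48 hr, 37 °C.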
# DT40 TDP1 CPT: growth inhibition of DT40 Tdp1-/-;hTDP1 cells with camptothecin (screen for TDP1 inhibitors). chicken DT40 Tdp1-/-;hTDP1 cells + 20 nM CPT, ATP luminescence, 48 h. Potency, µM (titrated, usually from 46.2 µM), for inactives: at the highest dose activity change, negative = growth inhibition, most hits filed as inhibitors. 420,000 tested, 12% active. AID 686979; also: nearly all actives have a fitted effect of over 55% in size
#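 Cell growth measured by CellTiter-Glo luminescence after a minimum 48 h, 37 C compound exposure with 20 nM CPT in Tdp1-knockout DT40 cells stably expressing hTDP1, seeded 400/well; qHTS titration format.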
# KB-V1 cytotox: KB-V1 MDR subline cytotoxicity; KB-V1 MDR cells viability, CellTiter-Glo, 72 h; 400,000 tested, 3.4% active; Potency, µM (top dose mostly 46.1 µM), usual class: cytotoxic; also: nearly all actives have a fitted effect of over 60% in size
#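 Compound-treated KB-V1 multidrug-resistant cells, 72 h, 37 degrees C; viability by CellTiter-Glo. Fitted qHTS curves give the values.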
# HT1080 IDH1KD tx: kills HT-1080 cells with IDH1 knockdown; 360,000 tested, 2% active; HT-1080 IDH1 knockdown viability, ATP luminescence, 48 h; Potency, µM (top dose mostly 46.1 µM), for the others: top-dose activity, negative = toxicity, actives largely listed as cytotoxic;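 also: 0% = DMSO wells and -100% = cell-free medium wells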
#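 CellTiter-Glo luminescence after 48 h compound exposure at 37 degrees C of IDH1-knockdown HT-1080 cells in 5% FBS RPMI. %Activity scaled between DMSO wells and cell-free media wells, with curves fitted and assigned curve classes.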
# KB-3-1 tox: KB-3-1 parental cell cytotoxicity | KB-3-1 viability, CellTiter-Glo ATP luminescence, 72 h | 400,000 tested, 1.4% active | Potency, µM (doses to about 46.1 µM), actives largely listed as cytotoxic; also: nearly all actives have a fitted effect of over 60% in size
#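 Screening of KB-3-1 cells (DMEM, 10% FBS, phenol-red free) ran from lowest to highest compound concentration; after 72 h at 37 °C viability was read luminescently and curves fitted.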
# HT1080NT lethal: kills 2HG-producing HT-1080-NT fibrosarcoma cells | HT-1080-NT fibrosarcoma viability, CellTiter-Glo ATP luminescence, 48 h | 360,000 tested, 1.6% active | Potency, µM (highest dose often 46.1 µM), for inactives: at the top dose activity, negative = less viability, actives largely listed as cytotoxic;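 also: NT is the 2HG producing partner of a matched IDH1 knockdown line; 0% = DMSO-treated cells and -100% = media-only wells without cells; nearly all actives have a fitted effect of over 55% in size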
#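 Viability of the 2HG-overproducing fibrosarcoma line after 48 hours of compound exposure at 37 degrees C was determined by luminescence with CellTiter-Glo, and concentration-effect curves were then fitted and categorized.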
# * = called active by the depositor; i = inactive; ? = inconclusive; . = no result given; [ ] = remark or other dose. Only some compounds are listed: those with a hit (about 19% of all), similar ones and a draw of the others. Calls follow the shape of the dose curve; as a rule, active = well fitted curve in the direction sought with a large enough effect; inconclusive = small, poorly fitted or top-dose-only effect, or another doubt; inactive = no such curve, though single readings can be large; an effect the other way counts as inactive or inconclusive. Unless noted, % is scaled to controls: 0 for no effect and ±100 for the full control effect; potency is read from the fitted curve at half-maximal effect.
SMILES,TDP1 cell noCPT,DT40 TDP1 CPT,KB-V1 cytotox,HT1080 IDH1KD tx,KB-3-1 tox,HT1080NT lethal
CS(=O)(=O)N1CCN(c2ccccc2NC(=O)Nc2cccc(Cl)c2)CC1,?,?,i,-5.7%,i,-7.5%
CC(C)CC(=O)N1C/C=C\C[C@@H](c2ccc(Cl)cc2)N(Cc2ccc(Cl)cc2)C(=O)[C@@H]1Cc1ccccc1,12.6µM*,10µM*,?,.,?,.
NS(=O)(=O)c1ccc2nc(-c3ccccc3)c(-c3ccccc3)nc2c1,-7.7%,-2.5%,i,-25.1%,i,-27.1%
CCOC(=O)c1ccc(NC(=O)c2c(N)n(Cc3ccccc3)c(=O)[nH]c2=O)cc1,-101.0%,16.4µM*,i,10.5%,i,3.1%
CCCC1=NN(C(=O)Cc2ccc(OC)c(OC)c2)C(O)(C(F)(F)F)C1 (stereo not drawn),-24.9%,-17.4%,i,-4.8%,i,-5.8%
CN(C)c1nc(-c2ccccc2C(F)(F)F)nc2ccccc12,-13.8%,-12.1%,.,.,.,.
Cn1nnnc1SCCNCc1cc(Br)ccc1OCc1ccccc1Cl,16.4µM*,23.1µM*,i,.,?,.
CCOc1cc(C(=O)Nc2ccc3nc(Nc4cccc(Cl)c4)cc(C)c3c2)cc(OCC)c1OCC,6.51µM*,4.61µM*,i,.,i,.
CCCCN(CCCC)Cc1cc(=O)oc2ccc3ccccc3c12,16.4µM*,?,i,?,i,-1.1%
CSCC[C@H](NC(=O)OC(C)(C)C)C(=O)N/N=C/c1ccc2nccnc2c1,11.6µM*,?,i,-16.2%,i,-21.0%
CCOc1ccc(/C=N/Nc2cc(N3CCOCC3)nc(C)n2)c(O)c1,?,?,i,-3.4%,i,-2.7%
NS(=O)(=O)c1ccc(CCNC(=O)c2ccccc2Cc2ccccc2)cc1,?,?,i,0.0%,i,-0.1%
C=CCN(c1ccccc1)S(=O)(=O)c1cccc(C(=O)NCC(c2cccs2)N2CCOCC2)c1 (stereo not drawn),7.31µM*,13µM*,i,-6.7%,i,2.3%
CCOC(=O)C1CCN(C(=O)c2ccc3c(SCC(=O)O)c4c(nc3c2)CCCC4)CC1,-11.9%,1.1%,i,1.5%,i,3.2%
O=C(NCCN1CCC(n2c(=O)[nH]c3ccccc32)CC1)c1cccc2c1-c1ccccc1C2=O,20.6µM*,?,i,5.7%,i,13.7%
COc1ccc(CNC(=O)c2[nH]c(C(F)(F)F)nc2-c2ccccc2)cc1,?,-8.1%,i,-19.1%,i,-26.3%
COc1ccc(Cc2cnc(N)nc2N)cc1OC,?,?,?,.,i,.
COc1ccc([C@H]2CC(=O)C=C(c3ccc(C)cc3)C2)cc1OC,?,18.4µM*,i,-10.6%,i,4.3%
CCN(CC(=O)Nc1ccccc1-c1ccccc1)Cc1nc2ccccc2c(=O)[nH]1,4.61µM*,5.8µM*,?,4.61µM*,8.2µM*,5.8µM*
Cc1ccc(S(=O)(=O)NCCC(=O)N2CCCCCCC2)cc1,?,-12.0%,?,-17.3%,i,-12.6%
CN(C)c1ccc(NC(=O)c2cccc(C(=O)Nc3ccc(N(C)C)cc3)n2)cc1,6.51µM*,9.2µM*,i,-14.3%,?,-2.5%
O=C(C[C@@H]1C/C=C\C[C@@H](Cc2ccc(F)cc2)C(=O)OC[C@@H]2CCCN2C1=O)N[C@H](CO)Cc1ccccc1,23.1µM*,?,i,-0.2%,i,2.8%
COc1cc(OC)cc(C(=O)Nc2ccccc2-c2nnn(CC(=O)Nc3cc(C)on3)n2)c1,-27.4%,?,?,3.9%,i,9.7%
COc1cc(-c2c(CCO)sc3ccccc23)cc(OC)c1OC,6.51µM*,6.51µM*,20.6µM*,?,?,?
CCc1c(C)[nH]n(-c2nc(-c3cccc([N+](=O)[O-])c3)cs2)c1=O,?,?,16.4µM*,-0.6%,?,2.4%
SMILES,TDP1 cell noCPT,DT40 TDP1 CPT,KB-V1 cytotox,HT1080 IDH1KD tx,KB-3-1 tox,HT1080NT lethal
O=C(CN1CCN(Cc2ccccc2)CC1)N/N=C/c1cccnc1,-6.3%,3.3%,i,0.8%,i,0.8%
COc1ccccc1CNS(=O)(=O)c1ccc(Br)s1,0.1%,4.5%,i,-1.2%,i,-3.7%
C=C(C)C(=O)OC1(C(F)(F)F)Oc2cc(C)ccc2NC1=O (stereo not drawn),16.4µM*,16.4µM*,i,?,i,?
COc1ccc(C(CNC(=O)c2cccc(S(=O)(=O)N(C)c3ccccc3)c2)N2CCCC2)cc1 (stereo not drawn),4.11µM*,?,i,-1.9%,i,-2.7%
CCOC(=O)c1[nH]c(=S)[nH]c1C,-27.3%,-12.7%,i,6.8%,i,-0.5%
CCOC(=O)c1ccccc1-c1cn2cc(Cl)ccc2n1,?,-15.7%,?,0.7%,i,-15.5%
COCCCN1C(=O)C(CC(=O)NCC2CCCCC2)CC(C(=O)N(C(C)C)C(C)C)=C1C (stereo not drawn),?,?,i,19.4%,i,21.7%
Cc1ccccc1N(CC(=O)NC1CCCC1)C(=O)c1oc(C(C)(C)C)cc1C,14.1µM*,16.4µM*,16.4µM*,2.1%,i,-6.1%
CN1CCN(C(=O)C23CCC(C)(c4nc5ccccc5nc42)C3(C)C)CC1 (stereo not drawn),0.0%,-14.2%,i,8.1%,i,6.0%
CCOc1ccccc1NC(=O)CSc1nc2c(oc3ccccc32)c(=O)n1Cc1ccco1,20.6µM*,16.4µM*,i,.,i,.
COc1cc(NC(=O)c2cnc(N)s2)cc(C(=O)Nc2cccc(C(F)(F)F)c2)c1,18.4µM*,?,i,-2.9%,i,0.4%
COc1ccc(NC(=O)c2ccco2)cc1NC(=O)c1ccc(OC(C)C)cc1,20.6µM*,?,i,.,i,.
CC(C)(C)c1ccc(C(=O)NC(Cc2c[nH]c3ccccc23)C(=O)OCC(=O)c2ccccc2)cc1 (stereo not drawn),-19.9%,-27.0%,i,.,i,.
CC(=O)c1ccc(NC(=O)CC(C)S(=O)(=O)c2ccc3c(c2)CCN3C(C)=O)cc1 (stereo not drawn),-4.0%,-9.0%,i,-1.3%,i,1.9%
CN(C)C(=O)c1ccc(Nc2nc(-c3cccs3)nc3ccccc23)cc1,7.31µM*,10.3µM*,i,?,i,?
Cc1ccc(-c2cc(C(=O)OCC(=O)Nc3ncc(C(F)(F)F)cc3Cl)c3ccccc3n2)cc1,?,14.6µM*,i,0.8%,?,6.5%
O=C(NCc1cccnc1)Nc1ccc(Br)cc1,12.5%,10.2%,i,17.8%,i,12.8%
